Lassa entry inh – inhibitors of Lassa virus binding or cell entry; Lassa virus pseudotype entry inhibition, cell reporter; Potency, µM (top dose mostly 37.9 µM), without a hit: top-dose activity change, negative = inhibition, hits mostly inhibitors; 1.2% of 300,000 active; calls by dose curve; tested in HEK293 cells; also: % is scaled to controls: 0 for no effect and ±100 for the full control effect; nearly all actives have a fitted effect of over 50% in size
FMDV antiviral – foot and mouth disease virus antiviral activity. 1.2% of 410,000 active. FMDV antiviral cell-based qHTS. Potency, µM (top dose mostly 57.9 µM), without a hit: top-dose activity change, negative = inhibition, most hits filed as inhibitors; calls by dose curve; tested in HEK293T cells; also: read-out not given here; % is scaled to controls: 0 for no effect and ±100 for the full control effect; nearly all actives have a fitted effect of over 45% in size
HCV inhibitor – blocks hepatitis C virus; Huh7.5.1 HCVcc-Cre infection, luciferase reporter, 44 h; Potency, µM (top dose mostly 41.8 µM), for inactives: top-dose activity change, negative = inhibition, usual class: inhibitors; 3.4% of 340,000 active; AID 651820; also: % is scaled to controls: 0 for no effect and ±100 for the full control effect
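Cells seeded at 1,000/well and cultured 4 h, then compounds added followed by HCVcc-Cre virus (~0.5 moi). After 44 h further culture, luciferase substrate was added, plates held 15 min at room temperature, and luminescence read for 15 sec.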
Sm TGR block – S. mansoni TGR enzyme inhibition. purified TGR, DTNB reduction, TNB absorbance 405 nm. Q962Y6. Potency, µM (doses to about 114 µM), for inactives: at the highest dose activity change, negative = inhibition, most hits filed as inhibitors. AID 485364. 3% of 360,000 active; also: % is scaled to controls: 0 for no effect and ±100 for the full control effect; nearly all actives have a fitted effect of over 60% in size
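First, TGR (20 nM dispensed) and NADPH were mixed with compound. Second, a 15 min room-temperature incubation followed. Third, further NADPH and then DTNB were added to start the reaction. Finally, TNB absorbance was monitored kinetically.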
RE007 growth inh – less growth of the S. pombe RE007 Vpr strain; S. pombe RE007 Vpr strain, BacTiter-Glo ATP luminescence, 24 h; Potency, µM (top dose mostly 92.2 µM), without a hit: at the top dose activity change, negative = less growth, actives largely listed as inhibitors; 0.21% of 360,000 active; AID 651644; active = well fitted falling curve with a large enough effect; inconclusive = small, poorly fitted or top-dose-only effect; inactive = no such curve, though single readings can be large or run the other way; also: % is scaled to controls: 0 for no effect and ±100 for the full control effect; nearly all actives have a fitted effect of over 50% in size
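Fission yeast RE007 carrying one integrated HIV-1 vpr copy, seeded at OD 0.01 in PMG+AL medium with 23 nL pinned compound. Grown 24 h at 30 degrees; viability read by BacTiter-Glo luminescence after 5 min.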
MARV entry inh – blocks Marburg virus binding to or entry into cells; Marburg virus pseudotyped entry inhibition, cell reporter; Potency, µM (doses to about 37.8 µM), for the others: top-dose activity change, negative = inhibition, most hits filed as inhibitors; 1.8% of 300,000 active; calls by dose curve; tested in HEK293 cells; also: % is scaled to controls: 0 for no effect and ±100 for the full control effect
HCV confirm – confirmation of hepatitis C virus inhibitors | 78% of 640 active | shares compounds with HCV inhibitor | Potency, µM (highest dose often 41.8 µM), for the others: at the highest dose activity, negative = inhibition, hits mostly inhibitors | HCVcc-Cre infectious virus cell assay, luciferase, inhibition; also: nearly all actives have a fitted effect of over 80% in size
HCV cytotox – counter-screen for HCV inhibitors: host cell cytotoxicity; HCV host cell line cytotoxicity counterscreen; 22% of 640 active; AID 720576; Potency, µM (top dose mostly 41.8 µM), for the others: at the top dose activity change, negative = cytotoxicity, actives largely listed as inhibitors; shares compounds with HCV inhibitor;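 also: 44 h compound exposure; % is scaled to controls: 0 for no effect and ±100 for the full control effect; nearly all actives have a fitted effect of over 55% in size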
An asterisk follows results filed as active; [ ] = dose if it differs, or a comment. This is a sample that favours compounds with a hit; in the whole collection about 7.2% have one here. Unless noted, calls follow the shape of the dose curve; as a rule, active = well fitted curve in the direction sought with a large enough effect; inconclusive = small, poorly fitted or top-dose-only effect, or another doubt; inactive = no such curve, though single readings can be large; an effect the other way counts as inactive or inconclusive. Potency is read from the fitted curve at half-maximal effect.

`Cn1c2ccccc2c(=O)c2ccc(C#Cc3ccc(N)cc3)cc21` gave FMDV antiviral -3%, HCV inhibitor 6.3µM*, Sm TGR block inconclusive, RE007 growth inh -9%, HCV confirm 22µM* and HCV cytotox 41%.
CCOC(=O)c1noc2ncn(CC(=O)Nc3ccc(F)cc3Cl)c(=O)c12 was read as Lassa entry inh 2%[46.1 µM], FMDV antiviral -22% and Sm TGR block 6%.
For Cc1cccc(NC(=O)CCc2c(C)nc3c(c(C)nn3C(C)(C)C)c2C)c1C the results were Lassa entry inh -5%[46.1 µM], FMDV antiviral 0%, Sm TGR block 0% and MARV entry inh -38%[46.1 µM].
For NS(=O)(=O)c1ccc(CCNc2nc3c(-c4cccc(F)c4)nnn3c3ccccc23)cc1 the results were Lassa entry inh inconclusive, FMDV antiviral -22%, HCV inhibitor 1.4µM*, Sm TGR block -5%, RE007 growth inh inconclusive, MARV entry inh 1%, HCV confirm 7µM* and HCV cytotox -16%.
Screening CCN(Cc1ccc(NC(C)=O)cc1)CC1CCCN(CCc2cccc(F)c2)C1 (stereo unspecified) returned FMDV antiviral -6%, HCV inhibitor inconclusive, Sm TGR block -1% and RE007 growth inh 2%.
`Cc1ccc(C)c2nc(SCC(=O)N3CCCc4ccccc43)c(C#N)cc12` gave Lassa entry inh -19%, FMDV antiviral 13%, HCV inhibitor 6.3µM*, Sm TGR block -3%, RE007 growth inh 9%, MARV entry inh -26%, HCV confirm 7µM* and HCV cytotox 15%.
Cc1cc(C)nc(/N=C(\N)Nc2ccc(CC(=O)OC(C)C)cc2)n1 was read as Lassa entry inh 7%[46.1 µM], FMDV antiviral -1%, HCV inhibitor 3.5µM*, Sm TGR block 71%, RE007 growth inh -5%, MARV entry inh inconclusive, HCV confirm 2.8µM* and HCV cytotox -93%.
Screening C=CCNC(=O)c1ccc(Cn2c(=S)[nH]c3cc4c(cc3c2=O)OCO4)cc1 returned Lassa entry inh -13%, FMDV antiviral 16%, HCV inhibitor inconclusive, Sm TGR block -9%, RE007 growth inh 8%, MARV entry inh -14%, HCV confirm 2.5µM* and HCV cytotox 21%.
Screening COCCn1c(=O)c(-c2ccccc2)nc2cnc(OC)nc21 returned FMDV antiviral -16%.
`O=C1c2cccc3cccc(c23)C(=O)N1c1nccs1` gave Lassa entry inh 11%, FMDV antiviral -15%, HCV inhibitor 15%, Sm TGR block 0%, RE007 growth inh 8% and MARV entry inh inconclusive.
Screening CCOC(=O)N1CCC2(CC1)OC(=O)C(C)=C2C(=O)NCc1ccc(C)cc1 returned Lassa entry inh -5%[46.1 µM], FMDV antiviral 1% and Sm TGR block 4%.
`CC1(C(=O)O)CCCC2(C)c3cc(O)ccc3CCC12` (stereo unspecified) gave FMDV antiviral -14%, HCV inhibitor 3% and RE007 growth inh 1%.
For COc1ccc(CCNC(=O)CSCc2nc(-c3cccc(C)c3)oc2C)cc1OC the results were Lassa entry inh -26%[46.1 µM], FMDV antiviral -5%, Sm TGR block -1% and MARV entry inh -24%[46.1 µM].
Cc1ccc(NCN2C(=O)C3C4C=CC(C4)C3C2=O)cc1 (stereo unspecified) was read as Lassa entry inh 4%, FMDV antiviral 2%, HCV inhibitor 16%, Sm TGR block 0%, RE007 growth inh -1% and MARV entry inh inconclusive.
Screening CCN1/C(=C\C(=S)Nc2ccccc2)Sc2ccccc21 returned Lassa entry inh inconclusive, FMDV antiviral -5%, HCV inhibitor 6.3µM*, Sm TGR block 4%[57.1 µM], RE007 growth inh 2%, MARV entry inh inconclusive, HCV confirm 14µM* and HCV cytotox inconclusive.
CN=c1sc2c(n1C)C(=O)c1ccccc1C2=O was read as Lassa entry inh inconclusive, FMDV antiviral inconclusive, HCV inhibitor inconclusive, RE007 growth inh 10µM*, MARV entry inh inconclusive, HCV confirm 31µM* and HCV cytotox 28µM*.
CC(=NNC(=O)c1ccncc1)c1ccccc1Cl was read as Lassa entry inh 14%[46.1 µM], FMDV antiviral 12%, HCV inhibitor 0%, RE007 growth inh -1% and MARV entry inh 3%[46.1 µM].
Screening O=C(Nc1ccc([N+](=O)[O-])cc1)Nc1ccc(OC(F)F)c(Cl)c1 returned Lassa entry inh 15µM*, FMDV antiviral 25µM*, HCV inhibitor inconclusive, Sm TGR block -5%, RE007 growth inh -6%, MARV entry inh inconclusive, HCV confirm 7µM* and HCV cytotox 8.9µM*.
`CC(=O)c1cccc(NC(=O)CCn2nc(C)c(S(=O)(=O)N3CCCCC3)c2C)c1` gave Lassa entry inh 6%[46.1 µM], FMDV antiviral 10% and Sm TGR block 17%.
For O=S(=O)(Nc1ccc(-c2ccc(NS(=O)(=O)c3ccccc3)cc2)cc1)c1ccccc1 the results were Lassa entry inh inconclusive, FMDV antiviral 15%, HCV inhibitor 3.2µM*, RE007 growth inh -6%, MARV entry inh -3%[46.1 µM], HCV confirm 13µM* and HCV cytotox 2%.
NS(=O)(=O)c1ccc(N=Nc2ccc(O)c3ncccc23)cc1 was read as FMDV antiviral -16%, HCV inhibitor 3.5µM*, Sm TGR block 56µM*, HCV confirm 7.9µM* and HCV cytotox 8.9µM*.
For COc1cccc(CNc2cccc(C(F)(F)F)c2)c1O the results were Lassa entry inh inconclusive, FMDV antiviral -2%, HCV inhibitor -8%, Sm TGR block 1%, RE007 growth inh -2% and MARV entry inh inconclusive.
For CCOC(=O)c1cc2n(c1/N=C/N(C)C)-c1ccccc1C2=O the results were Lassa entry inh inconclusive, HCV inhibitor inconclusive, Sm TGR block inconclusive, RE007 growth inh 7%, MARV entry inh inconclusive, HCV confirm inconclusive and HCV cytotox 35%.
Screening CSc1nc2cc(Oc3cccc(Cl)c3Cl)c(Cl)cc2[nH]1 returned FMDV antiviral inconclusive, HCV inhibitor 7.9µM*, Sm TGR block 2%, RE007 growth inh 10%, HCV confirm inconclusive and HCV cytotox 26%.

Source: PubChem BioAssay (National Center for Advancing Translational Sciences (NCATS))
